40 compounds from PubChem BioAssay (Tox21) can be followed below.

Where “and” joins values, the source holds several entries; their conditions need not be identical. Equal entries are not always repeated. Records with an inconclusive call do not appear. Entries that show only a call come without a potency. Calls of active or inactive are those of the source. Calls follow the shape of the dose curve; as a rule, active = well fitted cell-killing curve with a large enough effect in the repeat runs (not every such curve was filed as active); inconclusive = weak or mixed curves, or effect the other way; inactive = no such curve, though single readings can be large or run the other way.
Potency is read from the fitted curve at half-maximal effect.

The nature of the experiment: qHTS assay to identify small molecule antagonists of the farnesoid-X-receptor (FXR) signaling pathway - cell viability counter screen (AID 743221). Also: nearly all actives have a fitted effect of over 50% in size. The following applies: FXR-bla HEK293T viability, CellTiter-Glo luminescence, 16 h; series mostly up to 62.6 µM. The source says: National Center for Advancing Translational Sciences [NCATS]
NIH Chemical Genomics Center [NCGC]
U.S. Environmental Protection Agency [EPA]
National Institutes of Environmental Health Sciences [NIEHS]
National Toxicology Program [NTP]
U.S. Food and Drug Administration [FDA]
The farnesoid-X-receptor (FXR), a nuclear hormone receptor, is highly expressed in liver, intestine, kidney and adrenal cortex. Natural ligands of FXR are the bile acids (Cholic acid, Chenodeoxy cholic acid etc). FXR is an important regulator of diverse metabolic pathways, including the bile acid homeostasis, lipid and glucose metabolisms. FXR regulates the expression of target genes by binding either as a monomer or as a heterodimer with the retinoid X receptor (RXR). Numerous studies have reported that FXR exerts protective function during cholestasis, diabetes, liver regeneration, and cancer. To identify compounds that inhibit FXR signaling, GeneBLAzer FXR-UAS-bla HEK 293T cell line (Invitrogen, Carlsbad, CA) containing a beta-lactamase reporter gene under the control of a UAS response element was used to screen the Tox21 10K compound library. The cytotoxicity of the Tox21 compound library against the FXR-bla cell line was tested in parallel by measuring the cell viability using CellTiter-Glo assay in the same wells.
Tox21 Assay Protocol Summary:
FXR-bla cells were dispensed at 5000 cells/5uL/well in 1536-well black wall/clear bottom plates using a Multidrop Combi (Thermo Fisher Scientific, Waltham, MA) dispenser. After the assay plates were incubated at 37 C and 5% CO2 for 5 h, 23 nL of compounds dissolved in DMSO, positive controls or DMSO only was transferred to the assay plate by a Pintool station (Kalypsys, San Diego, CA), followed by addition of 1 uL Chenodeoxycholic acid (50 uM, final concentration in the wells). The assay plates were incubated at 37C for 16 h. After 1 uL of LiveBLAzerTM B/G FRET substrate was added using a Bioraptr Flying Reagent Dispenser (FRD) workstation (Beckman Coulter, Indianapolis, IN), the plates were incubated at room temperature for 2 h, and fluorescence intensity was measured by an Envision plate reader (PerkinElmer, Shelton, CT). For cell viability readout that measures cytotoxicity, 4uL/well of CellTiter-Glo reagent was added into the assay plates using a Bioraptr FRD. After 30 min incubation at room temperature, the luminescence intensity in the plates was measured using a ViewLux plate reader (PerkinElmer).
(In general: In qHTS, concentration-response curves come from the screen itself.)
As to `CCCN(CCC)c1c([N+](=O)[O-])cc(C(C)C)cc1[N+](=O)[O-]`, the Potency result is “inactive”.

On to `CON(C)C(=O)Nc1ccc(Cl)cc1`, for which the Potency entry is “inactive”.

For the compound `CC(C)CCCCCCCOC(=O)c1ccccc1C(=O)OCCCCCCCC(C)C`, the Potency result was “inactive”.

As for `CC(C)c1ccc(NC(=O)N(C)C)cc1`, the Potency entry was “inactive”.

Regarding `CCCCCCCCCCCC[N+](C)(C)CCOc1ccccc1`, the Potency is 49 µM (active).

Turning to `N#CC1(N=NC2(C#N)CCCCC2)CCCCC1`, the Potency entry is “inactive”.

With `COC1=CC(=O)O[C@@H](/C=C/c2ccc3c(c2)OCO3)C1`, the Potency entry is “inactive”.

Consider `CCC[N+](CCC)(CCC)CCC`, for which the Potency entry was “inactive”.

Turning to `C[N+](C)(C)CC1CO1` (stereo not given), the Potency entry is “inactive”.

For the compound `CCCCCCCCn1sccc1=O`, the Potency is 6.18 µM (active) and 4.57 µM (active).

Take `CC(Cc1ccccc1)NCc1ccccc1Cl` (stereo not given): the Potency entry is “inactive”.

For `O=P(OCC(Br)CBr)(OCC(Br)CBr)OCC(Br)CBr` (stereo not given), the Potency result was “inactive”.

In the case of `CCCN(CCOc1c(Cl)cc(Cl)cc1Cl)C(=O)n1ccnc1`, the Potency entry is “inactive”.

In the case of `N#CC(C#N)=C(C#N)C#N`, the Potency result is “inactive”.

Regarding `Cc1cnc(C2=NC(C)(C(C)C)C(=O)N2)c(C(=O)O)c1` (stereo not given), the Potency entry is “inactive”.

For the compound `CC(C)(C#N)C(C)(C)C#N`, the Potency result is “inactive”.

For the compound `CCCN(CCC)C(=O)Cc1c(-c2ccc(Cl)cc2)nc2ccc(Cl)cn12`, the Potency entry was “inactive”.

Consider `Nc1cc(Cl)cc(C(=O)O)c1Cl`, for which the Potency result was “inactive”.

In the case of `C[N+]1(CCC(C(N)=O)(c2ccccc2)c2ccccc2)CCCCC1`, the Potency result is “inactive”.

Turning to `C1CS1`, the Potency result was “inactive”.

`CCCSP(=S)(OCC)Oc1ccc(SC)cc1` (stereo not given): the Potency entry is “inactive”.

For `CC(=O)OC(c1ccccc1)C(Cl)(Cl)Cl` (stereo not given), the Potency result was “inactive”.

As for `C=C(Cl)Cl`, the Potency entry was “inactive”.

With `C=CCN1C[C@H](C)N([C@H](c2ccc(C(=O)N(CC)CC)cc2)c2cccc(OC)c2)C[C@H]1C`, the Potency result is “inactive”.

With `CCC(=O)O[C@@H]1C=C2CCC3C(CCC4(C)C3CC[C@@H]4OC(=O)CC)C2CC1` (stereo not given in full), the Potency entry is “inactive”.

As to `CCOC(=O)c1cncn1C(C)c1ccccc1` (stereo not given), the Potency entry is “inactive”.

Turning to `C=CC(=O)OCC`, the Potency result was “inactive”.

As to `Cc1ncc(C[n+]2csc(CCO)c2C)c(N)n1`, the Potency result was “inactive”.

With `C[C@]12C=CC3=C4CCC(=O)C=C4CC[C@H]3[C@@H]1CC[C@@H]2O`, the Potency entry is “inactive”.

For the compound `FC(Cl)(Cl)C(F)(Cl)Cl`, the Potency entry was “inactive”.

In the case of `O=[N+]([O-])c1cc(Cl)c(Cl)cc1Cl`, the Potency result is “inactive”.

For `CCC1CCC(=O)O1` (stereo not given), the Potency result is “inactive”.

For `O=C(NCNC(=O)NC1C(=O)NC(=O)N1CO)NC1C(=O)NC(=O)N1CO` (stereo not given), the Potency result was “inactive”.

On to `COc1ccc(C(=O)c2c(C)n(CCN3CCOCC3)c3ccccc23)cc1`, for which the Potency entry is “inactive”.

`Cc1nc(N(C)C)nc(OC(=O)N(C)C)c1C`: the Potency result is “inactive”.

Take `CC[N+]1(C)CCCC(OC(=O)C(O)(c2ccccc2)c2ccccc2)C1` (stereo not given): the Potency result is “inactive”.

Turning to `CC(C)C1(C)N=C(c2ncccc2C(=O)O)NC1=O` (stereo not given), the Potency entry is “inactive”.

As to `CC(CC(C(N)=O)(c1ccccc1)c1ccccc1)N(C)C` (stereo not given), the Potency result was “inactive”.

In the case of `CCCC(C)(COC(N)=O)COC(=O)NC(C)C` (stereo not given), the Potency result is “inactive”.

Regarding `C[C@H]1[C@@H]2Cc3ccc(O)cc3[C@@]1(C)CCN2C`, the Potency entry is “inactive”.
